# Measurements taken from PubChem BioAssay AID588855 (National Center for Advancing Translational Sciences (NCATS), 2011).
# In all, about 410,000 compounds went through this assay and about 5,000 (1.2%) were called active. Roughly 13% stayed inconclusive and do not appear here. This excerpt belongs to a sample that is enriched for actives. Unmarked numbers belong to inactive results. Calls follow the shape of the dose curve; as a rule, active = well fitted inhibition curve with a large enough effect; inconclusive = small, poorly fitted or top-dose-only effect; inactive = no such curve, though single readings can be large or run the other way.
# Assay: qHTS for Inhibitors of TGF-b; also: nearly all actives have a fitted effect of over 65% in size
# Settings: HepG2 CAGA-GFP TGF-b/SMAD3 reporter, GFP fluorescence, 18 h, TGF-beta stimulated, 500 pg/mL final; series mostly up to 46.1 µM; activity, negative = inhibition: at the top concentration
# From the text: TGF-b is a main component in the TGF-b signaling pathway which plays diverse roles in cellular and development pathways. TGF-b is the mediated by the transcription factors Smads. Although the Smad-dependent pathway is the primary canonical TGF-b signaling node, TGF-b1 can also activate alternative signaling pathways, including those involving MAPK (ERK, JNK and p38). This interaction may mediate or enhance Smad-dependent responses, or can exert Smad-independent effects. The complexity of this signaling cascade allows the TGF-b superfamily to perform unique, overlapping or redundant functions. We believe that targeting the TGF-beta pathway at the Smad-transcription factor level may eliminate the consequences of disrupting the entire pathway and offer specificity without affecting other signaling pathways. Smad3 is the primary transducer of TGF-b's signals and Smad3 regulates many functions attributed to TGF-b signaling. We hypothesize that Smad3 inhibitors will selectively eliminate Smad3-specific TGF-beta signals without undesired off-target effects. We aim to identify Smad3-small molecule antagonists using a quantitative high throughput screening (qHTS) approach.
# A high-throughput assay was developed to screen the NIH Molecular Libraries Small Molecule Repository (MLSMR). This is a cell based assay, where TGF-b is tagged with GFP. A counterscreen is run that looks at cytotoxicity (please see summary AID).
# MH087449NIH Chemical Genomics Center [NCGC]
# NIH Molecular Libraries Probe Centers Network [MLPCN]
# Assay Submitter (PI): Sushil Rane, National Institute of […]
# Suspensions of trypsinized HEPG2 CAGA-GFP cells were dispensed into white, tissue culture-treated, solid 1536-well plates at 5uL/well (1000 cells/well final concentration) in DMEM medium supplemented with 1% FBS. Plates were incubated at 37 degrees C for 2 hours, after which 23 nL of compounds or DMSO were delivered to each well using a pin tool. One uL of recombinant TGF-beta in DMEM (1% FBS) was then dispensed (500 pg/mL final concentration), and plates were incubated at 37 degrees C for 18 hours. The plates were measured on an Acumen eX3 Explorer plate reader for GFP fluorescence (ex488/em500-530). GFP values were calculated by determining the mean GFP fluorescence of individual cells, and compiling these values for each well to determine a total well GFP signal. The %Activity was determined from the corrected fluorescence values. A titration of the known TGF-B inhibitor SB431542 was included to monitor plate performance, while unstimulated HEPG2 (-TGF-B) control wells were used to normalize %Activity of identified inhibitors; unstimulated wells corresponded to 100%Activity (full inhibition), while stimulated cell controls (+DMSO) were used to normalize 0%Activity (no inhibition).
# Concentration-response curves were fitted to the signals arising from the resulting fluorescence. The concentration-effect curves were then classified based on curve quality (r2), response magnitude and degree of measured activity, and compounds were subsequently categorized based on their curve class.
# Potency is read from the fitted curve at half-maximal effect.
Structure (SMILES),"activity, negative = inhibition",Potency
CCN(C(=O)COc1ccc(C(=O)c2ccccc2)cc1)c1ccccc1,-18%,–
Cc1cc(C)cc(NC(=O)CSc2nc(=O)n(CCN3CCOCC3)c3c2CCC3)c1,-26.2%,–
Cc1c(-c2cccc(NC(=O)C(C)(C)C)c2)nc2ncccn12,-12.9%,–
O=C(Nc1ccc(Cl)cc1)c1cnn2c1NC(=C1CC1)C=C2C(F)F,6.09%,–
CCOC(=O)c1cc2c(n(-c3ccc(C)cc3)c1=O)CCCC2=O,4.92%,–
Cc1onc(-c2c(F)cccc2Cl)c1C(=O)Nc1cccc(S(=O)(=O)N2CCCCC2)c1,5.34%,–
c1ccc(C2CNCc3c2ccc2ccccc32)cc1 (configuration not stated),–,12.6 µM (active)
CCN1CCc2nc3sc(C(=O)Nc4ccccc4OC(F)(F)F)c(N)c3cc2C1,44.2%,–
O=C(Cn1nc(Cc2cccnc2)c2ccccc2c1=O)NCC1CCCO1 (configuration not stated),0.32%,–
COc1c(Cl)cc(C(=O)N(Cc2ccccc2F)C2CCS(=O)(=O)C2)cc1Cl (configuration not stated),-28.9%,–
COc1cc(C(=O)N2CCN(c3ccc(Nc4ccc(C)cc4)nn3)CC2)cc(OC)c1OC,-7.49%,–
Cc1ccccc1CCNC(=O)C1CCN(c2nc3ccccc3nc2C(F)(F)F)CC1,-5.82%,–
Cc1oc(-c2ccccc2)nc1Cn1c(SCc2cccc(C(F)(F)F)c2)nc2cccnc21,–,15.8 µM (active)
Cc1cc(-c2ccc(C)c(S(=O)(=O)N3c4ccccc4CC3C)c2)on1 (configuration not stated),0%,–
Cc1cc(C(=O)Nc2cccc(C(F)(F)F)c2)c2c(C)nn(-c3cccc(F)c3)c2n1,–,7.08 µM (active)
COc1cccc2sc(N(CCCN(C)C)C(=O)CCS(=O)(=O)c3ccccc3)nc12,–,1.12 µM (active)
Cc1ccc(NC(=O)CSc2cccc3cccnc23)c(C)c1,–,14.1 µM (active)
Cc1ccc(Cn2c(CNC(=O)Cc3cccc(C)c3)nc3cccnc32)cc1,-23%,–
Cc1ccc(NC(=O)CSc2nc3c([nH]c4ccccc43)c(=O)n2-c2ccccc2)c(C)c1,-16.8%,–
COc1ccc(Cl)cc1NC(=O)c1sc2nc3c(cc2c1N)CN(C)CC3,0.0406%,–
CCOc1ccc(C2C(C(=O)Nc3ccc(Cl)cc3)=C(C)Nc3nc(C(F)(F)F)nn32)cc1 (configuration not stated),-20.7%,–
Cc1ccc(C(=O)N/C(=C\c2cccs2)C(=O)NCCc2ccccn2)cc1C,-4.67%,–
Cc1cccc(CSc2nc3ccncc3n2Cc2ccc(C(=O)O)cc2)c1,12.2%,–
CC1CC(C)CN(C/C=C/c2ccccc2[N+](=O)[O-])C1 (configuration not stated),-22.1%,–

Structure (SMILES),"activity, negative = inhibition",Potency
Cc1cc(C)nc(SC(C)C(=O)N/N=C/c2cccs2)n1 (configuration not stated),4.28%,–
Nc1nc(N)c(N=O)c(N)n1,-18.6%,–
CCCCNc1ccc(-c2nc(-c3ccncc3)no2)cc1[N+](=O)[O-],-16.9%,–
Nc1ncnc2nnsc12,9.53%,–
CCOC(=O)c1ccc(-c2ccc(/C=C(\C#N)C(=O)Nc3ccc(C)cc3)o2)cc1,-1.98%,–
Cc1ccc(-n2nc(CO)c(C(=O)NCCc3ccccc3)n2)cc1,0%,–
Cc1ccc(C)c(CN2C(=O)c3ccccc3S(=O)c3ccc(C(=O)N4CCOCC4)cc32)c1 (configuration not stated),-28.2%,–
Cc1nnc(N2CCCC(C(=O)NCCN(C)C)C2)c2nn(-c3ccccc3)c(C)c12 (configuration not stated),-6.54%,–
CCS(=O)(=O)N1CCc2cc(C(=O)NCc3ccc(C)cc3)ccc21,1.67%,–
CCN(CCCNC(=O)c1ccc(Sc2ccc(C)cc2)c(NC(C)=O)c1)c1cccc(C)c1,-2.89%,–
C[C@@H]1C(c2ccc(F)cc2)=NN(c2ccc(Br)cc2)[C@H]1C(=O)N1CCOC1=O,–,14.1 µM (active)
NC(=O)Nc1ccc(/C=C/c2ccnc3ccccc23)cc1,-11.4%,–
CCCn1c2ccccc2c2cnn(CC(=O)NCCCOC(C)C)c(=O)c21,-16.6%,–
Cn1c(=O)n(C)c2cc(S(=O)(=O)N3CCCc4ccccc43)ccc21,–,12.6 µM (active)
Cc1ccccc1C(CC(=O)c1cccs1)C(C#N)C#N (configuration not stated),–,20 µM (active)
COc1ccc(OCCn2cc(C(=O)C3CCCCC3)c3ccccc32)cc1,-6.4%,–
COc1ccc(C2(O)C(=O)Nc3ccccc32)cc1 (configuration not stated),-0.596%,–
Cc1cc(C)nc(S/C=C/C(=O)c2ccccc2)n1,–,3.16 µM (active)
Cc1cccc(NC(=O)Cn2c(=O)n(CCC(C)C)c(=O)c3cccnc32)c1,-3.93%,–
COc1ccc(NS(=O)(=O)c2cc(NC(=O)/C=C/c3cc(OC)c(OC)c(OC)c3)ccc2N2CCCCC2)cc1,0%,–
CCc1ccccc1NC(=O)c1cnn(-c2ccc(F)cc2)c1C1CCNCC1,3.86%,–
O=S(=O)([N-]c1nc2ccccc2nc1-[n+]1ccc(Cc2ccccc2)cc1)c1ccc(Br)s1,–,2.82 µM (active)
COc1ccccc1CC1(C)C(=O)Nc2ccc(OC(F)(F)F)cc21 (configuration not stated),–,20 µM (active)
